Molecules are shown by their SMILES. Active and inactive are the calls of the source.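 How the source made its calls, unless noted: active means mean inhibition above 46.68%, the untreated control wells mean plus 3 SD; inactive means the rest.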

As a reminder, the inhibition is the relative decrease from the control value, in per cent.

Sequence of Nuclear receptor coactivator 1 (Homo sapiens) (Q15788 whole entry, looked up, the tested form may be a part): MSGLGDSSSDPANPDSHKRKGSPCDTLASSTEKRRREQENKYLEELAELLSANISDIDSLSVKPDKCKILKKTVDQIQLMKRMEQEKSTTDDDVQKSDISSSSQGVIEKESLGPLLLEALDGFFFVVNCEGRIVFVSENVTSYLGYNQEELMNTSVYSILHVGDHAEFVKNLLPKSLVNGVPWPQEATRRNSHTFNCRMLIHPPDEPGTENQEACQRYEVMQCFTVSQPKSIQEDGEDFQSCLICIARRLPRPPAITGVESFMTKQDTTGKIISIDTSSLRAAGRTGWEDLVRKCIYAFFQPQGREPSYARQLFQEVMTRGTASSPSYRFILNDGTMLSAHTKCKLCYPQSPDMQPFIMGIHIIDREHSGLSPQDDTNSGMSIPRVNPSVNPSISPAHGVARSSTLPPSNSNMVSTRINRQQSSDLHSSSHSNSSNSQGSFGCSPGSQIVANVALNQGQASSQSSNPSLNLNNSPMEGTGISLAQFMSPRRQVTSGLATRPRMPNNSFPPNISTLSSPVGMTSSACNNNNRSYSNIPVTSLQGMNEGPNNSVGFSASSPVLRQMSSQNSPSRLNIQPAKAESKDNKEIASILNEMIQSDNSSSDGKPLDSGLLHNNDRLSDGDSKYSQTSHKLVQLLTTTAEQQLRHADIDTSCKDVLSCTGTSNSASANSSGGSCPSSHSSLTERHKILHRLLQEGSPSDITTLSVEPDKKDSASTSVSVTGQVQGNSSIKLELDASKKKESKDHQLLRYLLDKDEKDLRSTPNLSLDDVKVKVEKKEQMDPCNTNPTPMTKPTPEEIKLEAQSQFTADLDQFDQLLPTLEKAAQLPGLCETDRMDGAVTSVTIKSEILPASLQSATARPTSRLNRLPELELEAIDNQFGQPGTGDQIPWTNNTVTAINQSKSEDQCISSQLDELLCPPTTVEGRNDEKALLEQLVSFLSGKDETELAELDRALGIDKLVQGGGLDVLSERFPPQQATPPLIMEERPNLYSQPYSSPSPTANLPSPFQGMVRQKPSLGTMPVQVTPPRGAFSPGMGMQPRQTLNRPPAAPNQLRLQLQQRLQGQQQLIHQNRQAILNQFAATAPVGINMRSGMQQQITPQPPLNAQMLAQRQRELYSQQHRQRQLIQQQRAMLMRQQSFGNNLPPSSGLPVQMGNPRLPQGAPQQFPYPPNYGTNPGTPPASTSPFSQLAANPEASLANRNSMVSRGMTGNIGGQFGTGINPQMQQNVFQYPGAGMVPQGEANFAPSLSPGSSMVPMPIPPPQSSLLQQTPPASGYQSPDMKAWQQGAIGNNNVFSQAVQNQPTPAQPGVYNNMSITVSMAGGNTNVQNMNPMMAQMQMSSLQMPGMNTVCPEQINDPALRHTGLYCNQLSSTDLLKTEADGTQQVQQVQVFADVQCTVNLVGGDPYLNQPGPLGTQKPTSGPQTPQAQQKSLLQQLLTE

The first test has as its target Nuclear receptor coactivator 1 (Homo sapiens) (UniProt Q15788). In words: SRC1 coactivator transcriptional activity inhibitors, confirmation, cell-based, luminescence, quadruplicate (AID 588820).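 Further: 0% = DMSO wells and 100% = gossypol 36 µM treated wells.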 Particulars: HEK293 GAL4-SRC1 luciferase reporter, at 3.6 µM, hits give high values. On the technique in general: A reporter such as luciferase makes a cellular process visible.
As to `O=C(Nc1ccc(F)cc1F)c1c(C(F)(F)F)ccnc1Oc1cccc(C(F)(F)F)c1`, the inhibition is -2.06% (inactive).
Same read-out and setting: in the case of `CCN1CCN(c2ccc(S(=O)(=O)N3CCOCC3)cc2NC(=O)c2cc(Cl)nc3ccccc23)CC1` it was -18.2% (inactive); in that of `CCC(C)c1ccc(C(C)NC(=S)NCc2ccc(F)cc2)cc1` (stereo not drawn), -3.08% (inactive); in that of `O=C(Nc1sc2c(c1C(=O)NCCCO)CCCC2)c1ccccc1`, -30.3% (inactive).
With `COc1ccc(Cc2nnc(NC(=O)c3cc(OC)c(OC)c(OC)c3)s2)cc1OC`, the inhibition was -22.8% (inactive).
Same read-out and setting: in the case of `OC[C@@H]1CN(Cc2ccc(-c3ccccc3)cc2)C[C@H](n2cnc3c(NCc4ccncc4)ncnc32)O1` it was 10.1% (inactive); in that of `CCC(Cc1ccccc1)NC(=O)CCNS(=O)(=O)c1cc(Br)cnc1N` (stereo not drawn), 0.75% (inactive); in that of `O=C(Nc1ccc(Cc2ccncc2)cc1)c1ccc(S(=O)(=O)N2CCOCC2)cc1`, -12.7% (inactive).
The same measure, in the same setting: in the case of `CCN(CC)S(=O)(=O)c1cc(NC(=O)C2CCN(c3ncnc4sc(C)c(C)c34)CC2)ccc1Cl` it was 3.49% (inactive).
On the same count and under the same terms, to `CCC1(c2ccc(F)cc2)NC(=O)N(CC(=O)NCC(=O)Nc2cccc(C)c2C)C1=O` (stereo not drawn) belongs 6.24% (inactive); to `Nc1c(Cl)ncnc1NCCc1ccc(O)cc1`, -6.45% (inactive).
Turning to `CN(C)/C=C/C(=O)c1ccn(S(=O)(=O)c2ccccc2)c1`, the inhibition was -2.09% (inactive).
Same read-out and setting: in the case of `CCc1ccc2oc(=O)cc(CN3CCN(Cc4ccccc4)CC3)c2c1` it was -7.76% (inactive).
The same measure, in the same setting: to `CN(CC(=O)Nc1ccc(Cl)c(C(F)(F)F)c1)C(=O)C1CC(=O)N(c2ccc3c(c2)OCCO3)C1` (stereo not drawn) belongs 17.4% (inactive).
Still for that read-out and setting: in the case of `COCCOc1ccc(C(F)(F)F)cc1NC(=O)c1ccc(C(F)(F)F)cc1` it was 6.49% (inactive).
On to `CN(Cc1ccccc1)C(=O)c1ccc(NC(=O)C2CCCN(C(=O)OC(C)(C)C)C2)cc1` (stereo not drawn), for which the inhibition is -1.28% (inactive).
For `COc1ccccc1NC(=O)CN(c1ccccc1)S(=O)(=O)c1ccccc1`, the inhibition is -16.7% (inactive).
Same read-out and setting: in the case of `CCOc1ccccc1N1CCN(CC(=O)NC(C)c2ccccc2)CC1` (stereo not drawn) it was -9.98% (inactive).
The same measure, in the same setting: in the case of `CCOC(=O)N1CCN(Cc2nc(Cc3cccc(C(F)(F)F)c3)no2)CC1` it was -24.9% (inactive); in that of `COc1ccc(NC(=O)c2cc3c(s2)CCC(C)C3)cc1S(=O)(=O)N1CCOCC1` (stereo not drawn), 9.02% (inactive).
On the same count and under the same terms, in the case of `O=C(NNc1ccnc2cc(Cl)ccc12)C1CCCCC1` it was -34.1% (inactive); in that of `CC1(c2ccccc2)NC(=O)N(CC(=O)Nc2cc3c(cc2Br)OCCO3)C1=O` (stereo not drawn), -11.8% (inactive); in that of `CC1(C)Cc2nc(N)c(=O)sc2C1`, -1.79% (inactive).
Regarding `O=C(CCC(=O)Nc1ccc(Br)cc1)N/N=C/c1ccccc1O`, the inhibition was 29.2% (inactive).
With `CSc1nc(N)nc2c1ncn2CC(=O)N1CCN(Cc2c(C)cc(C)cc2C)CC1`, the inhibition was -3.22% (inactive).
For `O=C1/C(=N\S(=O)(=O)c2cccs2)C([n+]2ccccc2)=C([O-])c2ccccc21`, the inhibition was -4.31% (inactive).
In the case of `COc1ccc(OC)c(/C=C2\NC(=O)NC2=O)c1`, the inhibition is 29.5% (inactive).
Same read-out and setting: in the case of `CCc1cc(=O)[nH]c(SCC(=O)NCc2ccc3c(c2)OCO3)n1` it was -4.66% (inactive); in that of `Cc1ccnc(SC2CC(=O)N(c3ccc(C(C)C)cc3)C2=O)n1` (stereo not drawn), 7.69% (inactive).
The same measure, in the same setting: to `COc1ccccc1/C=C\C(=O)NCC(=O)N/N=C/c1cccc(OC)c1O` belongs 26.9% (inactive).
As to `COc1cc(C(c2sc3nc(C)nn3c2O)N2CCc3ccccc3C2)cc(OC)c1OC` (stereo not drawn), the inhibition is -4.8% (inactive).
On the same count and under the same terms, in the case of `CCN1CCN(c2ccc(S(=O)(=O)N3CCCCC3)cc2NC(=O)/C=C/c2cc(OC)ccc2OC)CC1` it was -0.69% (inactive); in that of `COc1ccc(-c2ocnc2C(=O)NCc2nn(-c3ccccc3)nc2C)cc1`, -0.81% (inactive).
Still for that read-out and setting: in the case of `COc1ccc(C2CC(c3ccc(Br)cc3)=NN2C(=O)CSC2=NCCS2)cc1` (stereo not drawn) it was 7.19% (inactive); in that of `CCc1ccc(CN(C)C(=O)C2CCC(=O)N(CC3CCCCC3)C2)cc1` (stereo not drawn), -5.12% (inactive).
Same read-out and setting: to `CCc1nnc(SCc2ccc(C(=O)OC)o2)n1N` belongs -6.33% (inactive); to `NC(=O)c1ccc(N2CCN(S(=O)(=O)c3ccccc3)CC2)c([N+](=O)[O-])c1`, -20.8% (inactive); to `Cc1ccc(C)c(S(=O)(=O)N2CCN(C(=O)C3CCN(C(=O)c4ccc(F)cc4)CC3)CC2)c1`, -10.9% (inactive).
Turning to `NC(=O)c1nsc(C(=O)N(c2ccccc2F)C(C(=O)NCc2ccc(F)cc2)c2ccc(O)cc2)c1N` (stereo not drawn), the inhibition was -23.1% (inactive).

Tested on in the next test: not listed separately
Briefly: VP16 transactivation inhibitors, counter-screen for SRC1 inhibitor project, cell-based, luminescence, high throughput (AID 588824; in the data active means inhibition above about 25%). The following applies: cell-based VP16 transactivation luciferase luminescence; at 3.6 µM; hits give high values. On the technique in general: A counterscreen serves to expose hits that act by an unwanted route or on another target.
`O=C(Nc1ccc(F)cc1F)c1c(C(F)(F)F)ccnc1Oc1cccc(C(F)(F)F)c1`: the inhibition was -3.8% (inactive).
Turning to `CCN1CCN(c2ccc(S(=O)(=O)N3CCOCC3)cc2NC(=O)c2cc(Cl)nc3ccccc23)CC1`, the inhibition is 1.55% (inactive).
The same measure, in the same setting: in the case of `CCC(C)c1ccc(C(C)NC(=S)NCc2ccc(F)cc2)cc1` (stereo not drawn) it was -3.56% (inactive); in that of `O=C(Nc1sc2c(c1C(=O)NCCCO)CCCC2)c1ccccc1`, -14.6% (inactive).
On the same count and under the same terms, to `COc1ccc(Cc2nnc(NC(=O)c3cc(OC)c(OC)c(OC)c3)s2)cc1OC` belongs -17.4% (inactive); to `OC[C@@H]1CN(Cc2ccc(-c3ccccc3)cc2)C[C@H](n2cnc3c(NCc4ccncc4)ncnc32)O1`, 28.9% (active).
On the same count and under the same terms, in the case of `CCC(Cc1ccccc1)NC(=O)CCNS(=O)(=O)c1cc(Br)cnc1N` (stereo not drawn) it was 5.04% (inactive); in that of `O=C(Nc1ccc(Cc2ccncc2)cc1)c1ccc(S(=O)(=O)N2CCOCC2)cc1`, 9.65% (inactive).
In the case of `CCN(CC)S(=O)(=O)c1cc(NC(=O)C2CCN(c3ncnc4sc(C)c(C)c34)CC2)ccc1Cl`, the inhibition is 34.4% (active).
Still for that read-out and setting: to `CCC1(c2ccc(F)cc2)NC(=O)N(CC(=O)NCC(=O)Nc2cccc(C)c2C)C1=O` (stereo not drawn) belongs 6.8% (inactive); to `Nc1c(Cl)ncnc1NCCc1ccc(O)cc1`, 27.9% (active); to `CN(C)/C=C/C(=O)c1ccn(S(=O)(=O)c2ccccc2)c1`, -2.37% (inactive).
For `CCc1ccc2oc(=O)cc(CN3CCN(Cc4ccccc4)CC3)c2c1`, the inhibition is 2.82% (inactive).
As to `CN(CC(=O)Nc1ccc(Cl)c(C(F)(F)F)c1)C(=O)C1CC(=O)N(c2ccc3c(c2)OCCO3)C1` (stereo not drawn), the inhibition was 14% (inactive).
Regarding `COCCOc1ccc(C(F)(F)F)cc1NC(=O)c1ccc(C(F)(F)F)cc1`, the inhibition is 3.69% (inactive).
Still for that read-out and setting: to `CN(Cc1ccccc1)C(=O)c1ccc(NC(=O)C2CCCN(C(=O)OC(C)(C)C)C2)cc1` (stereo not drawn) belongs 8.32% (inactive).
As to `COc1ccccc1NC(=O)CN(c1ccccc1)S(=O)(=O)c1ccccc1`, the inhibition is -7.82% (inactive).
Consider `CCOc1ccccc1N1CCN(CC(=O)NC(C)c2ccccc2)CC1` (stereo not drawn), for which the inhibition is 0.65% (inactive).
Turning to `CCOC(=O)N1CCN(Cc2nc(Cc3cccc(C(F)(F)F)c3)no2)CC1`, the inhibition was -12.2% (inactive).
Same read-out and setting: to `COc1ccc(NC(=O)c2cc3c(s2)CCC(C)C3)cc1S(=O)(=O)N1CCOCC1` (stereo not drawn) belongs 25.1% (inactive); to `O=C(NNc1ccnc2cc(Cl)ccc12)C1CCCCC1`, 31.1% (active).
As for `CC1(c2ccccc2)NC(=O)N(CC(=O)Nc2cc3c(cc2Br)OCCO3)C1=O` (stereo not drawn), the inhibition is -6.44% (inactive).
Still for that read-out and setting: in the case of `CC1(C)Cc2nc(N)c(=O)sc2C1` it was 5.55% (inactive).
The same measure, in the same setting: to `O=C(CCC(=O)Nc1ccc(Br)cc1)N/N=C/c1ccccc1O` belongs 22.2% (inactive); to `CSc1nc(N)nc2c1ncn2CC(=O)N1CCN(Cc2c(C)cc(C)cc2C)CC1`, 34.5% (active).
For `O=C1/C(=N\S(=O)(=O)c2cccs2)C([n+]2ccccc2)=C([O-])c2ccccc21`, the inhibition was 6.99% (inactive).
Still for that read-out and setting: to `COc1ccc(OC)c(/C=C2\NC(=O)NC2=O)c1` belongs 15.5% (inactive); to `CCc1cc(=O)[nH]c(SCC(=O)NCc2ccc3c(c2)OCO3)n1`, 1.83% (inactive).
The same measure, in the same setting: in the case of `Cc1ccnc(SC2CC(=O)N(c3ccc(C(C)C)cc3)C2=O)n1` (stereo not drawn) it was -8.25% (inactive); in that of `COc1ccccc1/C=C\C(=O)NCC(=O)N/N=C/c1cccc(OC)c1O`, 14.2% (inactive); in that of `COc1cc(C(c2sc3nc(C)nn3c2O)N2CCc3ccccc3C2)cc(OC)c1OC` (stereo not drawn), -0.57% (inactive).
Still for that read-out and setting: in the case of `CCN1CCN(c2ccc(S(=O)(=O)N3CCCCC3)cc2NC(=O)/C=C/c2cc(OC)ccc2OC)CC1` it was 7.17% (inactive).
For `COc1ccc(-c2ocnc2C(=O)NCc2nn(-c3ccccc3)nc2C)cc1`, the inhibition is 15% (inactive).
Regarding `COc1ccc(C2CC(c3ccc(Br)cc3)=NN2C(=O)CSC2=NCCS2)cc1` (stereo not drawn), the inhibition is 10.6% (inactive).
Turning to `CCc1ccc(CN(C)C(=O)C2CCC(=O)N(CC3CCCCC3)C2)cc1` (stereo not drawn), the inhibition was 2.92% (inactive).
For `CCc1nnc(SCc2ccc(C(=O)OC)o2)n1N`, the inhibition was 4.87% (inactive).
Same read-out and setting: to `NC(=O)c1ccc(N2CCN(S(=O)(=O)c3ccccc3)CC2)c([N+](=O)[O-])c1` belongs 31.9% (active); to `Cc1ccc(C)c(S(=O)(=O)N2CCN(C(=O)C3CCN(C(=O)c4ccc(F)cc4)CC3)CC2)c1`, 1.93% (inactive).
Turning to `NC(=O)c1nsc(C(=O)N(c2ccccc2F)C(C(=O)NCc2ccc(F)cc2)c2ccc(O)cc2)c1N` (stereo not drawn), the inhibition was -2.03% (inactive).

The record behind these values is PubChem BioAssay.
